# esBAF inh: Bmi1 luciferase reporter increase in mESCs, primary screen, esBAF inhibitor project, mouse ES cells, Bmi1 luciferase knock-in, single point; AID 602393, 2012; 24 h; 100% = twice the neutral-well signal; reporter increase, % at 12.5 µM; 2% of 350,000 active; in the data active means activation above about 40%; inconclusive means no clear call, values can overlap the other calls;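 further: 0% = median of the plate's neutral control wells and 100% = double that signal; a rise in the Bmi1 reporter signal indicates esBAF inhibition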
# Wnt bcat act: Wnt/beta-catenin pathway activators, primary screen, cell-based, plate reader, single point; Wnt/beta-catenin reporter cell assay, activator; activation, % at 9.35 µM; 1.2% of 300,000 active; AID 743398, 2014; in the data active means activation above about 30%, passing the limit was not always enough; inconclusive means no clear call, values can overlap the other calls;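 further: 0% = neutral control wells and 100% = positive control wells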
# Statin myotox sup: suppressors of statin myotoxicity in C2C12 myotubes, primary screen, cell-based, single point, plate reader; C2C12 myotubes + simvastatin, ATP luminescence, 48 h; scaled: DMSO 0, geranylgeraniol control 100; rescue of ATP level, % at 7.49 µM; 0.78% of 330,000 active;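 active means mean ATP rescue above about 67%, or every replicate alone reaching that limit, limit read from the data, passing the limit was not always enough; inconclusive means no clear call, values can overlap the other calls; inactive means mean under the limit and some replicate under it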;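 further: myotubes were challenged with 10 µM simvastatin during compound exposure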
# MITF TRPM1 HTS: activators of MITF-driven TRPM1 promoter reporter, primary screen, cell-based, SK-MEL-5, luciferase, single point; SK-MEL-5 TRPM1-promoter luciferase, 24 h; % of positive control, neutral wells = 0; 0.75% of 300,000 active; activation, % at 12.5 µM;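 active means mean activation of at least 80% with every replicate also reaching 80%; inconclusive means mean reaches 80% but some replicate falls short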;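 further: 0% = neutral control wells and 100% = parthenolide positive control wells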
# GAA850 FXN act: FXN promoter activators, primary screen, cell-based, luciferase luminescence, HEK293 lucGAA850 | HEK293 lucGAA850 FXN promoter luciferase reporter, 24 h; percent of 10 µM SAHA response | activation, % at 6 µM | 0.56% of 360,000 active;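 active means activation above the average of all compounds screened plus 3 SD, cutoff fixed separately per campaign, cut at about 7.5% in these data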;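 further: 0% = DMSO wells and 100% = 10 µM SAHA wells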
# The depositor's hits bear a star; ? = inconclusive; / = not tested or not shown. The list is not random: actives were taken first. Their share in the collection is about 3.3%.
SMILES,esBAF inh,Wnt bcat act,Statin myotox sup,MITF TRPM1 HTS,GAA850 FXN act
O=C(CCN1C(=O)S/C(=C\C=C\c2ccccc2)C1=O)Nc1ccc(O)cc1,93.2*,21.4,17.9,35.3,-0.6
COC(=O)CCCNC(=O)c1ccc2nc(Cc3ccc(OC)cc3)oc2c1,16.9,1.2,3.8,25.6,2.2
S=C(N/N=C/c1ccc(Br)cc1)N1CCCCC1,49.6*,-3.0,15.1,/,4.5
Cc1ccc2c(CN(C)Cc3ccc(OC(F)F)cc3)cc(=O)oc2c1C,-1.5,-1.1,-0.3,-1.0,1.1
Fc1ccc(-n2nnc(-c3ccccc3Br)n2)cc1,1.6,-0.9,0.5,9.4,2.0
Cc1ccc(NS(=O)(=O)c2ccc(-c3ccc(=O)[nH]n3)o2)cc1Cl,2.9,-0.4,137.3*,10.2,4.4
CCCn1cnc2cc(NCc3ccccc3O)ccc21,57.0*,8.2,5.2,29.8,3.6
CO[C@@H]1CN(C)C(=O)c2ccc(NC(=O)C3CCC3)cc2OC[C@@H](C)N(Cc2nccs2)C[C@H]1C,-0.1,/,7.2,/,/
c1ccc(COc2ccc(OCCn3cncn3)cc2)cc1,68.4*,/,-4.2,?,3.5
COCC(=O)Nc1ccc2c(c1)C(=O)N(C)C[C@H](OC)[C@@H](C)CN(Cc1cccc(F)c1)[C@@H](C)CO2,-2.6,/,-5.2,/,/
CCC(C(=O)N(C(C)C)C(C)C)c1ccccc1 (stereo not given),-9.6,-0.4,130.4*,6.7,-1.3
COC(=O)C[C@H]1C[C@H]2c3cc(NS(=O)(=O)c4ccccc4)ccc3O[C@H]2[C@@H](CO)O1,6.9,/,5.0,/,/
CNC[C@@H]1Oc2ccc(NS(=O)(=O)c3cn(C)cn3)cc2C(=O)N([C@@H](C)CO)C[C@@H]1C,1.5,/,-9.7,/,/
COc1ccc(-c2csc(Nc3ncccc3C)n2)cc1OC,86.7*,3.4,-16.4,78.7,3.9
Cc1nn(C)cc1/C=N/NC(=S)Nc1ccccc1,68.7*,40.3*,-3.9,/,3.0
CC(=O)Oc1ccc(-c2cc3ccc(OC(C)=O)cc3oc2=O)cc1,/,51.1*,/,/,-1.3
Nc1c(-c2ccc(Cl)cc2)nnn1-c1ccccc1,78.8*,66.9*,-2.2,/,3.4
O=C(Nc1cccnc1)Nc1ccc2c(c1)OCO2,42.4*,/,-1.2,/,1.6
C[C@@H]1CN([C@@H](C)CO)C(=O)c2cc(NS(=O)(=O)c3ccc(Cl)cc3)ccc2O[C@@H](C)CCCCO[C@H]1CN(C)S(=O)(=O)c1cn(C)cn1,-3.4,/,/,/,/
CN(C)CC(=O)Nc1ccc2c(c1)[C@@H]1C[C@H](CC(=O)N(C)C)O[C@@H](CO)[C@@H]1O2,-2.8,/,1.6,/,/
Cc1ccc(C(=O)NC2CCC(C)CC2)o1 (stereo not given),54.6*,20.5,-4.1,38.1,2.0
COc1ccc(S(=O)(=O)N(C)C[C@H]2Oc3c(NC(=O)Nc4ccccc4)cccc3C(=O)N([C@H](C)CO)C[C@H]2C)cc1,3.3,/,77.6*,/,/
CCOc1cc(/C=C/c2nc3ccccc3c(=O)[nH]2)ccc1O,71.0*,7.9,-13.5,78.2,4.3
O=C(CN1CCOCC1)NCC[C@H]1CC[C@@H](NC(=O)Cc2ccccn2)[C@@H](CO)O1,-0.5,/,3.1,/,/
COC(=O)C[C@@H]1C[C@@H]2c3cc(NS(=O)(=O)c4ccc(OC)cc4)ccc3O[C@@H]2[C@H](CO)O1,1.4,/,-3.9,/,/
SMILES,esBAF inh,Wnt bcat act,Statin myotox sup,MITF TRPM1 HTS,GAA850 FXN act
C[C@@H]1CN([C@@H](C)CO)C(=O)c2cc(-c3ccc(F)cc3)cnc2O[C@@H]1CN(C)C(=O)C1CCC1,1.9,/,21.0,/,/
C[C@H](CO)N1C[C@H](C)[C@H](CN(C)S(=O)(=O)c2cccs2)OCCCC[C@H](C)Oc2ccc(NC(=O)Nc3ccccc3)cc2C1=O,-2.4,/,/,/,/
O=C(CNC(=O)c1cccs1)Nc1ccc2c(c1)OCCO2,-6.7,30.5*,4.2,46.8,0.7
C[C@@H]1CCCCO[C@H](CN(C)S(C)(=O)=O)[C@@H](C)CN([C@@H](C)CO)C(=O)c2cc(NC(=O)Nc3ccc4c(c3)OCO4)ccc2O1,2.3,/,/,/,/
COc1ccc(CNC(=O)c2ccc(Br)cc2)cc1,/,4.8,/,/,/
COc1ccc(NC(=O)Cn2ccc(C(F)(F)F)n2)cc1S(=O)(=O)N1CCOCC1,/,-2.2,100.8*,2.6,-0.2
O=C(CSc1ncn(-c2ccccc2)n1)N1CCc2ccccc21,-4.8,/,-0.8,-0.8,-0.4
Cc1ccc(S(=O)(=O)NC2c3cccc4cccc(c34)C2Sc2ncccn2)cc1 (stereo not given),/,-4.6,/,5.0,3.7
C[C@H](CO)N1C[C@H](C)[C@@H](CN(C)C(=O)CN(C)C)Oc2ncc(-c3ccc(F)cc3)cc2C1=O,1.6,/,-9.4,/,/
Nc1ccc(/C=C/C(=O)c2cccs2)cc1,68.2*,17.9,10.7,70.4,5.4
N#C/C(=C/c1ccc(N2CCOCC2)o1)C(=O)Nc1ccccc1,36.1,50.3*,-0.6,57.7,6.2
COc1ccccc1-c1cn(CC[C@H]2CC[C@@H](NC(=O)Cc3ccccn3)[C@H](CO)O2)nn1,1.7,/,-1.2,/,/
COc1ccc(N2CCN(C(c3cc(OC)ccc3OC)c3nnnn3CC3CCCO3)CC2)cc1 (stereo not given),-7.8,/,79.0*,-6.7,1.1
COCC(=O)n1nc(-c2ccccc2)nc1NCc1ccc(N(C)C)cc1,49.7*,10.1,14.8,46.0,3.5
COc1ccccc1NC(=O)N1CCN(c2cccc(C(F)(F)F)c2)CC1,-4.4,0.4,123.3*,12.5,-1.6
C[C@@H]1CN([C@H](C)CO)C(=O)c2cc(NC(=O)Nc3ccccc3)ccc2O[C@@H](C)CCCCO[C@H]1CN(C)C,-2.1,/,13.7,/,/
O=C(c1ccc2c(c1)C(=O)N(Cc1ccco1)C2=O)N1CCOCC1,-0.4,-2.5,4.3,-15.0,-0.9
Cc1ccc(C(=O)Nc2ccc(S(=O)(=O)N3CCOCC3)cc2)cc1Br,/,41.4*,/,/,0.5
Cc1ccc(-c2nc3ccccn3c2NCc2ccc3c(c2)OCO3)cc1,43.7*,?,9.1,32.1,3.9
C[C@@H]1CN([C@@H](C)CO)C(=O)c2cc(C#CC3CCCC3)cnc2O[C@H]1CN(C)C(=O)Cc1ccccn1,2.1,/,10.6,/,/
C[C@H](CO)N1C[C@H](C)[C@H](CN(C)C(=O)NC2CCCCC2)OCCCC[C@H](C)Oc2ccc(NS(=O)(=O)c3cccs3)cc2C1=O,1.0,/,15.6,/,/
Clc1ccc(C2=Nn3c(nnc3-c3cc(-c4ccccc4)n[nH]3)SC2)cc1,9.2,/,50.1,21.4,1.1
CCc1cc2cc(C(=O)Nc3ccc(F)cc3)sc2s1,32.4,48.9*,-14.7,36.8,1.5
CN(C)c1ccc(C(=O)/C=C/c2ccccc2)cc1,68.2*,/,1.6,?,6.3
NC(=O)c1ccsc1NC(=O)C1CCCN1S(=O)(=O)c1ccc(Cl)cc1 (stereo not given),-11.0,-2.4,20.2,7.9,-2.2
O=C1CCN(Cc2ccccc2)C=C1c1ccc2ccccc2c1,63.3*,43.7*,3.9,50.7,2.8
C[C@H](CO)N1C[C@H](C)[C@@H](CN(C)Cc2ccc(C(F)(F)F)cc2)Oc2ccc(NC(=O)Cc3cn(C)c4ccccc34)cc2CC1=O,-0.3,/,114.8*,/,/
COC(=O)c1ccc(-c2ccc(Cl)cc2)nc1C,21.3,/,-7.3,92.6*,4.0
